# Reference: the supplement of paper PMC10849652
# Of roughly 8,800 targets only a part is listed; those with a hit were picked by preference. About 0.5% of all pairs of compound and target were hits. Unmarked numbers belong to inactive results.
# Key:
# Experiment in all cases: log2 fold change, soluble protein after heating vs DMSO (PISA); higher = thermal stabilisation; K562 lysate, 10 uM; active = over 0.2 and 3.5 SD of the protein, either way, in both replicates (recomputed)
# vemurafenib = compound: CCCS(=O)(=O)Nc1ccc(F)c(C(=O)c2c[nH]c3ncc(-c4ccc(Cl)cc4)cc23)c1F [vemurafenib]
# Procedure, shortened: (§1)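 Thermal stability, expressed as log-two fold change relative to solvent controls, is given from duplicates. Crude K562 extract in PBS pH 7.4 with 1 mM MgCl2, at 1 mg/mL protein, was treated with 10 μM compound for 30 min and heated in aliquots for 3 min across 48°C-58°C. After pooling, adjustment to 0.5% NP-40 at 4°C and centrifugation at 21,000xg for 90 min, supernatant protein was measured by TMTpro 16plex LC-MS/MS with channel sums equalised.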
# [1] = compound: CCCS(=O)(=O)Nc1ccc(F)c(C(=O)c2c[nH]c3ncc(Cl)cc23)c1F
# Procedure, shortened: as §1
# barasertib = compound: CCN(CCCOc1ccc2c(Nc3cc(CC(=O)Nc4cccc(F)c4)[nH]n3)ncnc2c1)CCOP(=O)(O)O [barasertib]
# Procedure, shortened: as §1
# [2] = compound: CC[C@@H]1C(=O)N(C)c2cnc(Nc3ccc(C(=O)NC4CCN(C)CC4)cc3OC)nc2N1C1CCCC1
# Procedure, shortened: as §1
# volasertib = compound: CC[C@@H]1C(=O)N(C)c2cnc(Nc3ccc(C(=O)N[C@H]4CC[C@H](N5CCN(CC6CC6)CC5)CC4)cc3OC)nc2N1C(C)C [volasertib]
# Procedure, shortened: as §1
# [3] = compound: CCn1c(C(=O)N(C2CC2)C2CC2)cc2c3c(ncn3C)c(Nc3cc(C)n(C)n3)nc21
# Procedure, shortened: as §1
# [4] = compound: CCn1cc(-c2ccnc3[nH]c(-c4cccc(CN(C)C)c4)cc23)c(-c2ccc(NC(=O)N(C)C)cc2)n1
# Procedure, shortened: as §1
# [5] = compound: CN1CCC(CNc2ccc3ncc(-c4cccc(OC(F)(F)F)c4)n3n2)CC1
# Procedure, shortened: as §1
# saracatinib = compound: CN1CCN(CCOc2cc(OC3CCOCC3)c3c(Nc4c(Cl)ccc5c4OCO5)ncnc3c2)CC1 [saracatinib]
# Procedure, shortened: as §1
# sotrastaurin = compound: CN1CCN(c2nc(C3=C(c4c[nH]c5ccccc45)C(=O)NC3=O)c3ccccc3n2)CC1 [sotrastaurin]
# Procedure, shortened: as §1
# Sequence of UniProt Q10713 (Q10713 whole entry, looked up): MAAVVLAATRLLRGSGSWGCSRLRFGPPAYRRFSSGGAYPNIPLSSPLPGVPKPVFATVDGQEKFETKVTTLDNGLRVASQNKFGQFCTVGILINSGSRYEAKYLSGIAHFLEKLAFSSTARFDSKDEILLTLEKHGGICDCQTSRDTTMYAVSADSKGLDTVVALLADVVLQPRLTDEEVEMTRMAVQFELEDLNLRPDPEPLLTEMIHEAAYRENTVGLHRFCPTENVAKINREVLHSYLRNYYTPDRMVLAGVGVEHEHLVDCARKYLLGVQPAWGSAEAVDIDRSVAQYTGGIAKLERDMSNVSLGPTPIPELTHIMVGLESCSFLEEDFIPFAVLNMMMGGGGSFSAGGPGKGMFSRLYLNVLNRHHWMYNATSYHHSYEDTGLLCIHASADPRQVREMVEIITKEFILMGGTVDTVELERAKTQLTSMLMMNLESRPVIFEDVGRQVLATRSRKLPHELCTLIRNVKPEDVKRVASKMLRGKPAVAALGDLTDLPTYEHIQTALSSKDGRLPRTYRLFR
# Sequence of UniProt Q12972 (Q12972 whole entry, looked up): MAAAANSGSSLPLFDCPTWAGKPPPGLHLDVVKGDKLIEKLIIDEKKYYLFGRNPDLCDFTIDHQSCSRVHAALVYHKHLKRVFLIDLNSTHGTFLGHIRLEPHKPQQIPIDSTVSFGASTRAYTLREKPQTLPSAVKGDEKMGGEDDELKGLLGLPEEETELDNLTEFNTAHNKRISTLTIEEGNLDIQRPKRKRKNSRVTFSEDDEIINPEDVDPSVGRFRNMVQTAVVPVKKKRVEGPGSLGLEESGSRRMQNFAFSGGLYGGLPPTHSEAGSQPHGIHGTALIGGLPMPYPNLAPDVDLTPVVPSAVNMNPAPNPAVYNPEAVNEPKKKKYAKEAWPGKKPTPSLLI
# Sequence of UniProt Q8WUM4 (Q8WUM4 whole entry, looked up): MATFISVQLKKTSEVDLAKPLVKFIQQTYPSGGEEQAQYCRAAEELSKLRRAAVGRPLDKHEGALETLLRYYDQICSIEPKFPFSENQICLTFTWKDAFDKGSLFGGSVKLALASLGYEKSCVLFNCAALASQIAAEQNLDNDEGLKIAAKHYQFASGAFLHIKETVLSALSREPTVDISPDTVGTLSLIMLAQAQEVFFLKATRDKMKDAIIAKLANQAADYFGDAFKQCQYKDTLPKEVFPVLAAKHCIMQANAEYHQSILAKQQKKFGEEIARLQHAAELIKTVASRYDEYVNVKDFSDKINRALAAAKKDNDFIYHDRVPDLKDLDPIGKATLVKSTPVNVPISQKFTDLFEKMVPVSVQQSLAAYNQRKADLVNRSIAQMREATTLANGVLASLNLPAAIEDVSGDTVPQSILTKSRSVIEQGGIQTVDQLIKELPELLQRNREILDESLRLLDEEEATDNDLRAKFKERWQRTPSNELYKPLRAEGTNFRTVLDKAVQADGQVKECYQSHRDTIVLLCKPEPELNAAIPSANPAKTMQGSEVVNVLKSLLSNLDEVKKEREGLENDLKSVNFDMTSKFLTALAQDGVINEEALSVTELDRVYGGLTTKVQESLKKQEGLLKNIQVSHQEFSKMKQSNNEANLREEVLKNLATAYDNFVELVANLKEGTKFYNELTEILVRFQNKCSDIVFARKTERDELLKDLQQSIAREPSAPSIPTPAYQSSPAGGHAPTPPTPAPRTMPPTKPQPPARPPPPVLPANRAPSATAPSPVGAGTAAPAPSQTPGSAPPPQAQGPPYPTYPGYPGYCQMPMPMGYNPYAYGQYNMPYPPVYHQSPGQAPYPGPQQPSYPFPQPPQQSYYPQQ
# Sequence of UniProt Q9HBH1 (Q9HBH1 whole entry, looked up): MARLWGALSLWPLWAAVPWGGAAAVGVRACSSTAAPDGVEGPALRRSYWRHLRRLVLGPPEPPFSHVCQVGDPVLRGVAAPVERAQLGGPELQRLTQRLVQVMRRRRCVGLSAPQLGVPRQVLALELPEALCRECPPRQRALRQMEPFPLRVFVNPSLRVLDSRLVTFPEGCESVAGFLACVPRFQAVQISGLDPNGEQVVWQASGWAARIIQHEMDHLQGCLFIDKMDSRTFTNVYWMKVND
# Sequence of UniProt P31323 (P31323 whole entry, looked up): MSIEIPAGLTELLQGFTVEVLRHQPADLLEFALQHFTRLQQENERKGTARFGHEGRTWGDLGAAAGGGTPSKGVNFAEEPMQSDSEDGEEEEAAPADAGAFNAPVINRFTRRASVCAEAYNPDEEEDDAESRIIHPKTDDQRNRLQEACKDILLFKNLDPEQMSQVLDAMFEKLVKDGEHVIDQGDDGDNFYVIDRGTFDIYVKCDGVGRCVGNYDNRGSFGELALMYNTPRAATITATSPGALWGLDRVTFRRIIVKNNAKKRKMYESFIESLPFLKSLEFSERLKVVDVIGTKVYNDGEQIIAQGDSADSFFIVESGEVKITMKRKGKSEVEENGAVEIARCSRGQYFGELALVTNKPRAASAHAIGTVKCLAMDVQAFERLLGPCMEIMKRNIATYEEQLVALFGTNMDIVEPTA
# Sequence of UniProt Q9Y6I8 (Q9Y6I8 whole entry, looked up): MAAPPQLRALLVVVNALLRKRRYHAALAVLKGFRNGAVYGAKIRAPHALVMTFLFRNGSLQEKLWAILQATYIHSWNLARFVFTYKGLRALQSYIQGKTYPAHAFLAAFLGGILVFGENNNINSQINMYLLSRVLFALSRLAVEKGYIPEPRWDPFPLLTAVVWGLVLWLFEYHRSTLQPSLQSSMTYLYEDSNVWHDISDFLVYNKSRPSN
# Sequence of UniProt Q9BTU6 (Q9BTU6 whole entry, looked up): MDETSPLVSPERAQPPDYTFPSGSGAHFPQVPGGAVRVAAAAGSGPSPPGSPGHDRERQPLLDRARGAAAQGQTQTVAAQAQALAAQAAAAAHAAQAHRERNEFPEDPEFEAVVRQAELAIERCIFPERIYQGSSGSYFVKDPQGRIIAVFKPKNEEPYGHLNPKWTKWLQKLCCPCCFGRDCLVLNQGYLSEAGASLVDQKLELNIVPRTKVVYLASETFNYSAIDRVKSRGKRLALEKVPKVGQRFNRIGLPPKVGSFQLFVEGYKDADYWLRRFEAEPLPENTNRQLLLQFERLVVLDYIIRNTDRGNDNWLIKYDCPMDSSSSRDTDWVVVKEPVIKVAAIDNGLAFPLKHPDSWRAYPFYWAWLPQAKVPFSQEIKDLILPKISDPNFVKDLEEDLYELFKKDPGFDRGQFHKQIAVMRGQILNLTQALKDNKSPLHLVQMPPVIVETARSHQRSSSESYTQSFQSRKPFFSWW
# Sequence of UniProt Q9UBV8 (Q9UBV8 whole entry, looked up): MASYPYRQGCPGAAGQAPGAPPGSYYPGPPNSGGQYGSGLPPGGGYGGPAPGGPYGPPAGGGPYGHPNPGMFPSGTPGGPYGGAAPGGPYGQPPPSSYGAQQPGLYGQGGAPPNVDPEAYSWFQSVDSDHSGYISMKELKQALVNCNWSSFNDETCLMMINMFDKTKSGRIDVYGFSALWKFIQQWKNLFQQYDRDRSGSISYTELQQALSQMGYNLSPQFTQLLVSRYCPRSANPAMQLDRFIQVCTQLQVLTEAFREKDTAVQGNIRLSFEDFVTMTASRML
# Sequence of UniProt Q96I23 (Q96I23 whole entry, looked up): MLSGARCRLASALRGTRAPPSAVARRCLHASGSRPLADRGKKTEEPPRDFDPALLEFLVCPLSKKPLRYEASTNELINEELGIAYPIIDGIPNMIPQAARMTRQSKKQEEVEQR
# Sequence of UniProt Q9H2H8 (Q9H2H8 whole entry, looked up): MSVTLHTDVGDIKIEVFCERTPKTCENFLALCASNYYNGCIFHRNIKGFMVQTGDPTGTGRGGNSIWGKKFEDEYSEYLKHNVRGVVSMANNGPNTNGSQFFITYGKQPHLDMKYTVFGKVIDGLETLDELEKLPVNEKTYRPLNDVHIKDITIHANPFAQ
# Sequence of UniProt Q96S99 (Q96S99 whole entry, looked up): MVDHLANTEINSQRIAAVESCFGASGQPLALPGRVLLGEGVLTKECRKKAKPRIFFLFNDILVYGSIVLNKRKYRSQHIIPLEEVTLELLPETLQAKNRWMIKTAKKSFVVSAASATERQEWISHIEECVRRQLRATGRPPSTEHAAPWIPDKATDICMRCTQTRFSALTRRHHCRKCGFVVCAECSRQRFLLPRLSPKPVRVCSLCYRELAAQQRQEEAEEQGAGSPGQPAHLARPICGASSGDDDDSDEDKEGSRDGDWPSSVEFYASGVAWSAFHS
# Sequence of UniProt Q15054 (Q15054 whole entry, looked up): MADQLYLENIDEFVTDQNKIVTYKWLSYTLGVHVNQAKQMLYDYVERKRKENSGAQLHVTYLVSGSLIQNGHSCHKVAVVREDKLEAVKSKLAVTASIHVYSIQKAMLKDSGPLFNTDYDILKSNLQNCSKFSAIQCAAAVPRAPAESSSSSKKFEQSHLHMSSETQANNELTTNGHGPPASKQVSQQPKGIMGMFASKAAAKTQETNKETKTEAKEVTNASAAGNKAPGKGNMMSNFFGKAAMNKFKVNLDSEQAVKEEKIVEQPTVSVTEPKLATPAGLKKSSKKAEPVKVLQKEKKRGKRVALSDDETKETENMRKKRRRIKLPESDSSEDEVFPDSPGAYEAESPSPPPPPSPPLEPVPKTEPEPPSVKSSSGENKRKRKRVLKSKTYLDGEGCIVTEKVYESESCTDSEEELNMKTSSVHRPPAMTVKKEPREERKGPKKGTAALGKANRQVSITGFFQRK
# Sequence of UniProt P57721 (P57721 whole entry, looked up): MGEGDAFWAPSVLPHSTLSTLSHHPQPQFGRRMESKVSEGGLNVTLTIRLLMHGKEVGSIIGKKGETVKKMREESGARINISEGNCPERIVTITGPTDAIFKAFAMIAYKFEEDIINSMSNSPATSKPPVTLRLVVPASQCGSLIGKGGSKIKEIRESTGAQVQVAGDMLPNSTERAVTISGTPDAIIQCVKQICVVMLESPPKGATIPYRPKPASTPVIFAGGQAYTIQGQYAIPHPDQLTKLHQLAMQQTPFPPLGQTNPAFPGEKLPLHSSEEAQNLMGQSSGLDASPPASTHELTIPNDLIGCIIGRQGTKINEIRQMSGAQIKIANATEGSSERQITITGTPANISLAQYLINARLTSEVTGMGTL
Target,log2 fold change (vemurafenib),log2 fold change [1],log2 fold change (barasertib),log2 fold change [2],log2 fold change (volasertib),log2 fold change [3],log2 fold change [4],log2 fold change [5],log2 fold change (saracatinib),log2 fold change (sotrastaurin)
PPCDC (UniProt Q96CD2),0.1,0.003,0.066,0.047,0.006,0.008,-0.342,0.165,0.018,0.038
PTPN1 (UniProt P18031),0.04,-0.005,0.042,-0.029,-0.04,0.033,-0.061,-0.03,0.022,0.069
PMPCA (UniProt Q10713),0.047,0.037,-0.014,-0.039,-0.031,-0.025,-0.017,0.233,-0.024,0.006
PEF1 (UniProt Q9UBV8),-0.025,0.015,0.189,0.033,0.009,-0.001,-0.116,-0.043,-0.025,-0.016
PLEKHF1 (UniProt Q96S99),0.019,-0.008,0.004,-0.004,0.002,0.059,-0.062,0.018,0.007,-0.028
PKN1 isoform 2 (UniProt Q16512),0.013,0.049,-0.006,0.013,-0.009,0.024,-0.055,-0.483 (active),0.002,-0.143
POLD3 (UniProt Q15054),0.003,-0.005,0.004,-0.014,-0.045,-0.013,0.009,-0.03,0.028,-0.01
PMS2 (UniProt P54278),-0.015,-0.028,0.033,-0.072,-0.147,0.101,-0.02,0.012,-0.004,0.001
PRKAR2B (UniProt P31323),0.01,0,0.053,-0.028,-0.043,-0.032,0.051,-0.26 (active),0.007,-0.17
PCBP3 (UniProt P57721),0.021,-0.007,-0.007,-0.003,0.006,-0.011,-0.062,0.032,0.014,-0.047
PLXNB2 (UniProt O15031),0.011,-0.007,0.008,0.051,-0.021,-0.003,-0.043,-0.019,0.005,0.024
PPP1R8 (UniProt Q12972),0.049,-0.011,-0.032,0.08,-0.007,-0.031,-0.28 (active),0.176,-0.038,0.015
PDE4DIP isoform 4 (UniProt Q5VU43),0.027,0.011,0.092,0.046,0.025,0.04,-0.04,-0.005,0.034,-0.014
PXMP4 (UniProt Q9Y6I8),0.343,0.114,0.04,-0.035,-0.039,0.064,-0.246,0.006,0.036,0.025
PYURF (UniProt Q96I23),-0.048,-0.003,-0.049,0.103,0.059,0.042,-0.03,-0.002,-0.013,-0.034
PRKCSH (UniProt K7ELL7),0.089,0.02,-0.037,0.186,-0.04,0.013,0.217,-0.008,-0.011,-0.015
PDCD6IP isoform 2 (UniProt Q8WUM4),-0.018,-0.005,-0.008,-0.036,-0.022,0.032,0.071,-0.054,0.011,0.003
PFAS (UniProt O15067),0.029,0.023,0.015,-0.048,-0.091,0,-0.023,0.001,-0.013,-0.015
PDCD6IP (UniProt Q8WUM4),-0.003,0.015,0.083,-0.061,0.006,0.013,-0.073,-0.035,-0.068,-0.139
PPT2 isoform 3 (UniProt Q9UMR5),0.007,0.012,0.028,0.01,-0.023,-0.026,0.007,0.018,-0.011,0.003
PDF (UniProt Q9HBH1),-0.012,0.03,0.028,-0.118,-0.004,0.01,-0.014,-0.181,0.032,-0.02
PGPEP1 (UniProt Q9NXJ5),0.021,0.022,-0.036,-0.091,-0.027,0.036,-0.096,0.03,0,-0.056
PI4K2A (UniProt Q9BTU6),-0.025,0.037,0.041,-0.009,-0.027,0.004,0.019,0.042,-0.037,0.102
PWP1 (UniProt Q13610),-0.09,0.019,0.012,-0.032,-0.004,-0.023,0.62 (active),-0.039,0.01,-0.021
PRRC2A (UniProt P48634),-0.006,0.008,-0.013,0.107,0.012,0.013,0.05,0.008,0.049,-0.014
PPIL3 (UniProt Q9H2H8),0.048,-0.017,0.099,-0.004,-0.007,0.027,0.067,0.021,0.004,-0.03
POLR2F (UniProt P61218),0.077,-0.018,0.034,-0.043,0.036,0.078,1.25 (active),-0.211,-0.042,0.02
PHKG2 (UniProt P15735),-0.074,-0.055,0.126,0.074,0.073,-0.007,-0.103,0.045,0.062,-0.054
PTPN6 isoform 4 (UniProt P29350),0.02,-0.089,0.081,-0.487 (active),0.014,0.026,-0.038,-0.024,-0.046,0.006
